Experimental data: PubChem BioAssay (NCI)
About 83,000 compounds went through this panel and 20% of them were active in at least one assay; those are over-represented in the sample as a whole.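 Results are percent growth after 48 hours of single-concentration exposure. 100 means growth as in untreated cells, lower positive values show inhibition; negative values down to -100 show cell death.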 Unmarked numbers belong to inactive results. The source made the active and inactive calls. Rule for the calls: active = growth percent below 10; inactive = the rest.

tested on: PC-3 prostate; test: NCI-60 one-dose screen, 48 h (100 = growth as untreated, 0 = no growth, -100 = all killed); settings: 10 µM unless noted

In order of rising growth:
1. COc1cc(/C(C#N)=C/c2nc3c(N4CCOCC4)nc(Cl)nc3n2C)cc(OC)c1OC  10.6%
2. COc1cccc2cc(N(C)c3nc(C)nc4ccsc34)ccc12  12.7%
3. CNCCNc1nc2ccccc2c2c(=O)c3cc(OC)ccc3sc12  14%
4. Nc1ccccc1-c1ccc(-c2ccc(Cl)cc2)c2c1[nH]c1ccccc12  14.1%
5. O=C(/C=C/c1ccc(C(F)(F)F)cc1)c1ccc(Nc2nc(NCCO)nc(N3CCOCC3)n2)cc1  25.3%
6. O=C(NCc1ccco1)C1CN(c2ccc(Cl)cc2)N(c2ccc(Cl)cc2)C1=O (centres undefined)  27%
7. COc1cc(/C=C/C(=O)c2ccc(Nc3nc(NCCO)nc(N4CCOCC4)n3)cc2)cc(OC)c1OC  31%
8. COC(=O)/C(CCC=C(C)C)=C1\[C@@H](OC(C)=O)C[C@@]2(C)[C@H]1C[C@@H](O)[C@H]1[C@@]3(C)CC[C@H](NCc4ccccc4)[C@@H](C)[C@@H]3CC[C@@]12C  31.3%
9. NCCOc1ccccc1/C=C1\c2ccccc2-c2ccc([N+](=O)[O-])cc21  36.8%
10. Cc1ccc2sc3c(NCCCNCCO)nc4ccccc4c3c(=O)c2c1  39.3%
11. CCN1C(=O)N(CC)C2Nn3c(s/c(=C\c4ccccc4F)c3=O)=NC21 (centres undefined)  39.6%
12. NCCOc1ncccc1/C=C1\c2ccccc2-c2ccc(F)cc21  42.5%
13. CN1C(=O)N(C)C2Nn3c(s/c(=C4\C(=O)N(CCc5ccccc5)c5ccccc54)c3=O)=NC21 (centres undefined)  44.4%
14. COc1ccc(N)c(-c2cc3c(c4c2[nH]c2ccc(OC)cc24)CCCC3)c1  52.9%
15. O=C(/C=C/c1ccc(Cl)cc1)c1ccc(Nc2nc(NCCO)nc(Nc3ccc(Cl)cc3)n2)cc1  53.1%
16. Cc1ccc2cccc(Oc3ccc(Nc4ncnc5onc(-c6ccccc6)c45)cc3)c2n1  58.5%
17. O=c1c2cc(F)ccc2sc2c(NCCN3CCCC3)nc3ccccc3c12  61%
18. O=c1c(-c2nc3ccccc3[nH]2)cc2ccccc2n1Cc1cn(Cc2ccc(N3CCOCC3)cc2)nn1  65.9%
19. Cc1nc(Nc2cn[nH]c2C(=O)Nc2ccc(CN3CCN(C)CC3)cc2)c2ccsc2n1  69.8%
20. COc1cc2nc(NC3CCCC3)nc(NC3CCN(C(C)C)CC3)c2cc1OC  71.1%
21. Cc1ccccc1CNC(=O)C1CN(c2ccc(Cl)cc2)N(c2ccc(Cl)cc2)C1=O (centres undefined)  72.8%
22. CNC(=O)c1cc(Oc2ccc(CC(=O)Nc3cc(C(C)(C)C)cn3C)cc2)ccn1  75.9%
23. COc1cc(/C=C2\CN(C)C/C(=C\c3cc(CN4CCCC4)c(O)c(OC)c3)C2=O)cc(CN2CCCC2)c1O  76.8%
24. COC(=O)/C(CCC=C(C)C)=C1\[C@@H](OC(C)=O)C[C@@]2(C)[C@H]1C[C@@H](O)[C@H]1[C@@]3(C)CC[C@H](NCCCNCCCCNCCCN)[C@@H](C)[C@@H]3CC[C@@]12C  77.3%
25. O=C(Cn1cc(COc2ncnc3c2cnn3-c2ccccc2)nn1)Nc1ccccn1  90.3%
26. COc1cc(/C=C/C(=O)c2ccc(Cl)cc2)cc(CN2CCCCC2)c1O  90.6%
27. CN1C(=O)N(C)C2(c3ccccc3)OC(=S)NC12c1ccccc1 (centres undefined)  92.4%
28. Cn1c2c(c(=O)[nH]c1=O)NC1=C(C(=O)c3ccccc31)C1(C=C(O)c3ccccc31)N2 (centres undefined)  94.1%
29. Clc1ccc(Oc2ccc(Nc3ncnc4onc(-c5ccccc5)c34)cc2)c(Cl)c1  94.2%
30. Nc1nc(-c2cnccn2)nn1-c1nc2ccccc2s1  99.4%
31. CC(C)c1ccc(S(=O)(=O)NC(=O)NC2CCCC2)cc1  99.9%
32. O=C(CSc1nc2ccccc2c(=O)n1-c1ccccc1)Nc1ccc(C(=O)/C=C/c2ccc(Cl)cc2)cc1  103%
33. CCCCC1CCc2cccc3c(SCC(=O)N(C)c4ccc(Cl)cc4)cc[n+]1c23 (centres undefined)  106%
34. O=C(O)c1cn(C2CC2)c2cc(N3CCN(C(=O)C[n+]4ccccc4)CC3)c(F)cc2c1=O  106%

`CN1CCN(Cc2ccc(NC(=O)c3[nH]ncc3Nc3cc(OC4CCCC4)ncn3)cc2)CC1` was tested, and the growth was 8.34% (active).
`Cn1c(/C=C(\C#N)c2ccccc2)nc2c(N3CCOCC3)nc(Cl)nc21` was tested, and the growth was -62.3% (active).
In the case of `COc1cc(/C=C2\CN(S(=O)(=O)c3ccccc3)C/C(=C\c3cc(CN4CCCC4)c(O)c(OC)c3)C2=O)cc(CN2CCCC2)c1O`, the growth is reported as 8.85% (active).
For `O=c1c2cc(F)ccc2sc2c(Nc3ccncc3)nc3ccccc3c12`, the growth was -10.7% (active).
In the case of `COc1cccc(/C(C#N)=C/c2nc3c(N4CCOCC4)nc(Cl)nc3n2C)c1`, the growth is reported as -27.4% (active).
